# ChEMBL document CHEMBL4513216, “Probing the Open Global Health Chemical Diversity Library for Multistage-Active Starting Points for Next-Generation Antimalarials” (ACS Infect Dis, 2020)
# Among all 69,000 compounds or so, about 8,600 (12%) showed an effect of 50% or more. This is one part of a sample in which strong results are shown more often than they occur.
# System: Plasmodium berghei
# Assay: Screen against P. berghei liver stage (PbLuc), transformed with Luciferase, at 10uM
# Format: functional, HepG2
# Details: tested at 10 uM
row,SMILES,INHIBITION [%]
1,COCCO[C@@H]1CCN(C(=O)c2ccnnc2)[C@H]1Cc1cnn(C)c1,53.4
2,Cc1ccc(N2CCCC3(COCCN(c4cnccn4)C3)C2)nn1 (stereo unspecified),-22.1
3,CCN1CCCC1CNC(=O)Cc1c(-c2ccc(Cl)cc2)n[nH]c1C (stereo unspecified),14.4
4,CC(C)N1CCc2c(c(COc3cncnc3)nn2CC2CC2)C1,2.4
5,CCN(C)C(=O)c1cccc(S(=O)(=O)NCCc2nc(C)cc(=O)[nH]2)c1,45.2
6,CC1(C)CC(N(Cc2ccccc2)Cc2c[nH]cn2)CC(C)(C)N1,13.2
7,CN(C)C(=O)N[C@@H]1CN(Cc2ccc3c(c2)OCO3)[C@@H]2CCCO[C@@H]21,-15.5
8,COc1ccc(-c2cn3c(n2)CO[C@@H](CNCc2nccn2C)C3)cc1,16.2
9,CCS(=O)(=O)N1CCCc2ccc(NC(=O)Cc3ccc(F)cc3)cc21,56.1
10,[O-][S+](CCN1CCc2[nH]nc(C(F)(F)F)c2C1)c1ccccc1 (stereo unspecified),36.3
11,CC1(C)CN=C(N2CCN(CC3CCOC3)CC2)S1 (stereo unspecified),32
12,CC(C)N1CCCN(c2nc(-c3cccnc3)nc3c2cnn3C)CC1,86.6
13,O=C1CN(c2ccc(CNc3cncc(-n4cccn4)n3)cc2)CCN1,40.5
14,COc1ccccc1CNC(=O)C(C)n1cc2c(n1)c(C)nn2C (stereo unspecified),21.7
15,O=C(c1c[nH]c(=O)[nH]c1=O)N1CCCC(c2cnccn2)C1 (stereo unspecified),53
16,Cc1cccc(C(=O)NCc2cccnc2N(C)C)n1,35.6
17,CCOCC(O)CN1CCN(C(=O)c2cccc(CC#N)c2)CC1 (stereo unspecified),9.54
18,Cc1n[nH]c(C)c1Sc1ccccc1NC(=O)N1CCCC(C(N)=O)C1 (stereo unspecified),-24
19,CCc1ccc(C(=O)O)cc1S(=O)(=O)N(C)c1cccc(C#N)c1,24.4
20,CNC(=O)[C@H]1C[C@H]2CN(Cc3ccccc3)C[C@@H]1O2,1.7
21,CN1CC[C@H]2OCC[C@@H](C(=O)NCc3ccco3)[C@@H]2C1,18.3
22,CCc1cc(=O)[nH]c2nnc(SCC(=O)N3CCC(C)CC3)n12,14.4
23,O=C(NCC(O)c1ccc(F)c(F)c1)c1cccnc1O (stereo unspecified),36.8

row,SMILES,INHIBITION [%]
1,Clc1snnc1CN1CCCC1Cn1cncn1 (stereo unspecified),-11.4
2,CN(C)C(=O)c1cnc2n1CCN(Cc1ccsc1)C2,3.11
3,CCOc1ccc2[nH]c(=O)c(CN(C)CCc3cn[nH]c3)cc2c1,54.4
4,CC(C)N1CC2(CCCN(Cc3noc(C4CCCC4)n3)C2)CCC1=O (stereo unspecified),50.5
5,Cc1cc(N2CCOC(c3ccncn3)C2)ncn1 (stereo unspecified),26.7
6,CCN(C(=O)C1CC1)C(c1cccnc1)c1ccc2c(c1)CCO2 (stereo unspecified),21.8
7,CCN(CC)C(=O)[C@@H]1C[C@@H](n2cc(-c3ccccn3)nn2)CN1,85.4
8,Cc1ccc(F)cc1-n1c(CCCN2CCOCC2)n[nH]c1=O,39.4
9,Cc1nc(C(=O)N2CCCC(n3cncn3)C2)cs1 (stereo unspecified),31.1
10,CC1=N[C@@]2(CC[C@@H]3CN(Cc4ccccc4C)C[C@@H]32)C(=O)N1CC1CC1,28.4
11,CC(C)CN1CCC2(CCN(Cc3nccs3)CC2)C1=O,29
12,COc1ccc(CN(Cc2cn(C)nc2C)CC2CCCO2)c(OC)c1 (stereo unspecified),21.9
13,CN1CC2(CCC(C(=O)N3CCOCC3)CC2)Oc2ccccc2C1=O (stereo unspecified),-3.58
14,COCC(NC1CSCCSC1)c1ccnn1C (stereo unspecified),31.2
15,Cc1cc(C(=O)NS(=O)(=O)Cc2ccon2)c(C)o1,44.2
16,Cc1ccoc1C(=O)NC1CCN(Cc2ccccc2F)CC1,44.1
17,Cc1noc(-c2cccnc2N2CCN(c3cnn(C)c3)CC2)n1,-26.8
18,O=C(NCc1cccnc1)[C@@H]1C[C@H]2[C@H](CCN2c2ncccn2)O1,73
19,CC(=O)N[C@@H]1CN(S(=O)(=O)Cc2ccccc2)C[C@H]1C(C)C,41.6
20,CC(NC(=O)NCCCN1CCc2ccccc2C1)c1nncn1C (stereo unspecified),-120
21,CNc1nc(N2C[C@H](NC(=O)CCOC)[C@@H](C3CC3)C2)nc2c1CCC2,33.4
22,CC1(C)CNC(=O)c2nc(CCN3CCC(C(N)=O)CC3)[nH]c2C1,8.38
23,Cc1ccc(C(=O)NCCNCC2CNc3ccnn3C2)cc1F (stereo unspecified),59.3

row,SMILES,INHIBITION [%]
1,Cc1nc(C(=O)N2CCC(c3nnc(Cn4ccnc4)n3C)CC2)cs1,-19.5
2,CC(C)c1ccccc1NC(=O)N1C[C@H]2CC[C@@H](C1)N(C)C2=O,-14.5
3,CN(C)Cc1cc(=O)n2c(n1)CN(C(=O)Cc1cccs1)CCC2,27.6
4,CC1CCN(c2nc3cn(-c4ccc5c(c4)OCO5)c(=O)c-3c[nH]2)CC1,23.5
5,O=C(Nc1ccc(Br)cc1F)c1ccc(N2CCCCC2)nn1,10.8
6,CCOCC(=O)NC(C)c1cc(C)ccc1C (stereo unspecified),30.5
7,CC(C)(C)S(=O)(=O)CCNC(=O)c1ccc2ccccc2c1,-35.8
8,CN(C)C(=O)N1CCc2c(nnn2C)C1COCC1CC1 (stereo unspecified),12.7
9,Cn1ccnc1CNC(=O)CC1CCCCO1 (stereo unspecified),19.25
10,N#CCCCOc1cccc(CN2CCCC2c2ccc[nH]2)c1 (stereo unspecified),43.1
11,CN(C)C(=O)N1CCN(CCCc2ccccc2)[C@H]2CS(=O)(=O)C[C@H]21,-11.5
12,CO[C@@H]1CCN(Cc2ccoc2)[C@@H]2CN(Cc3ccco3)C[C@@H]21,45.2
13,O=S1(=O)c2ccccc2C2(CCN(Cc3cccnc3)C2)N1CC1CC1 (stereo unspecified),76.5
14,O=C(NCCn1ccnc1-c1cc2n(n1)CCNC2)c1ccc(F)cc1,8.08
15,CCOc1ccc(S(=O)(=O)NC(=O)CC2CCCO2)cc1 (stereo unspecified),-4.94
16,CC(C)C1CC(=O)Nc2c1cnn2Cc1ccco1 (stereo unspecified),7.85
17,CC(=O)N1CCN(Cc2cccc3c2sc2ccccc23)CC(O)C1 (stereo unspecified),84.6
18,O=C(NCCCn1nc2ccccn2c1=O)Nc1ccc(F)cc1F,-17
19,CCN1CCC(CNCc2c[nH]nc2C(C)(C)C)C1 (stereo unspecified),11.4
20,Cc1nccnc1C1CCN(C(=O)C(C)C)CC1,29.35
21,COc1ccc(-c2csc(N)c2C#N)cc1,40.9
22,COc1ccc(C(=O)NS(=O)(=O)c2cncc(Br)c2)cc1,-2.48
23,CCC1CCCCN1Cc1nc2c(cnn2C)c(=O)[nH]1 (stereo unspecified),25.1

row,SMILES,INHIBITION [%]
1,COc1ccc(N2CCN(C(=O)Cn3nc(C)c(Cl)c3C)CC2)cc1,7.44
2,N#CC1(C(=O)N2C[C@@H]3CC[C@H]2CN(Cc2ccncc2)C3)CCOCC1,26.5
3,Cc1cc(F)ccc1S(=O)(=O)NCC(O)c1cccn1C (stereo unspecified),-1.99
4,Cc1cc(-c2cnc(C(C)C)nc2CN(C)C(=O)c2ccccn2)on1,30.4
5,CC(C)(C)c1nc(CN2CCC(N3CCCCC3)CC2)no1,56.3
6,O=C(NCc1cccnc1)[C@@H]1CC[C@@H]2[C@@H](CCN2c2ncccn2)O1,96.3
7,COc1cccc(S(=O)(=O)N2C[C@H](OC)[C@]3(CCCO3)C2)c1,28.5
8,CCN(CC)c1ccc(CNC(=O)C2(C)CCOCC2)cc1F,-37.1
9,CN1CCCCc2c1nc1c(c2N)CCC1,8.46
10,Cc1nc(O)cc(CN2C[C@H](NC(=O)C3CCC3)[C@@H](C3CC3)C2)n1,18.9
11,CCOc1ccc(CNC(C)c2ccc3[nH]c(=O)[nH]c3c2)cc1 (stereo unspecified),4.71
12,Cn1cccc1C(=O)N1CCO[C@@H]2CN(Cc3ccco3)C[C@@H]2C1,15.8
13,CN1C[C@H](c2ccccc2)[C@H]2CN(C(=O)Cc3cccc(O)c3)CC[C@H]21,43.7
14,CCSc1cc(C(=O)NCc2ccccc2O)ccn1,34.7
15,O=C(NCCN1CCOCC1)c1ccn(-c2ccccc2F)n1,-8.91
16,Cc1nc(CN2CCO[C@@H]3CN(Cc4nccs4)C[C@@H]3C2)cs1,3.69
17,Cc1ccc(C(=O)N2CC[C@@H]3[C@H]2CCC(=O)N3CCN(C)C)cn1,79.2
18,O=C(N[C@@H]1CN(Cc2cccc3[nH]ccc23)C[C@H]1O)c1cscn1,-10.8
19,Cc1ccc(NC2CCN(C(=O)c3ccnc(N(C)C)c3)CC2)nn1,-115
20,COc1ccc2[nH]c(=O)c(CN(C)C(C)c3ccccn3)cc2c1 (stereo unspecified),-3.55
21,COCC1CC2(CCN(c3cc(OC)ncn3)CC2)CN1C(C)C (stereo unspecified),58.4
22,Cn1cccc1C(=O)N1CC[C@H]2[C@@H]1CCC(=O)N2CC1CC1,54.1
23,COc1cccc(CN2CCCC(c3cc(C(N)=O)[nH]n3)C2)c1 (stereo unspecified),-7.31

row,SMILES,INHIBITION [%]
1,Cc1cc(C)c2ncn(CCC(C)O)c(=O)c2c1 (stereo unspecified),6.28
2,Cc1cc(=O)n2nc(Oc3ccc(Cl)c(C)c3)sc2n1,16.3
3,Cn1nccc1CNC(=O)Nc1cc(C(F)(F)F)c[nH]c1=O,55.1
4,COCCN(CC(C)C)C(=O)c1cccc(Nc2cnccn2)c1,46.6
5,Cc1nc(C)c(C(=O)Nc2cnn(CC(=O)NC3CCCC3)c2)s1,54.5
6,O=C([C@H]1C[C@H]2[C@H](CCN2Cc2cccs2)O1)N1CCOCC1,24.8
7,CC(NCc1cccn1C)c1noc(-c2ccc(Cl)cc2)n1 (stereo unspecified),-1.15
8,CNC(=O)CN1CCCC12CCN(C(=O)c1cccc(F)c1)CC2,14.9
9,COc1ncccc1CN1CCC2[C@H]1CCN2CCN(C)C (stereo partly specified),-20.1
10,CC(=O)c1ccc(N2CCN(C(=O)c3cnn4c3OCCC4)CC2)cc1,16
11,O=C(CC1CCCC1)N1C[C@@H]2CCN(c3cccnc3)C[C@@H]2C1,60.7
12,Cc1ccc(-c2ccc(CC3NCCN(C)C3=O)cc2)cc1 (stereo unspecified),29.2
13,C1CC(CN2C[C@@H]3CC[C@H]2CN(Cc2nnc(C4CC4)o2)C3)C1,27.5
14,Cc1cnn(CC2CN(CCS(C)(=O)=O)CCO2)c1 (stereo unspecified),-31.4
15,CCc1ccsc1C(=O)N1CCS(=O)(=O)CC1,53.7
16,COC1COC2(CCN(Cc3ccccc3C)CC2)C1 (stereo unspecified),37.1
17,c1cc(-c2ccc3c(c2)C2(CC3)CCN(c3nncs3)CC2)ccn1,15.4
18,O=C(CN(CC(O)c1ccc(F)cc1)C1CC1)NC1CCOCC1 (stereo unspecified),22.6
19,CNC(=O)NC(=O)C(C)N1CCN(C2CCCC2)CC1 (stereo unspecified),28.7
